Results on 19 compounds are retold here after PubChem BioAssay (EPA / NIEHS).

The structures appear in SMILES notation. Results filed as inconclusive are left out. Activity calls are given as the source filed them. How the source made its calls: active means hit-call score of the fitted dose curve at least 0.9, where 1 is the maximum; inconclusive means response in the unintended direction; inactive means score below 0.9.

This experiment addresses Cytochrome P450 2C19 (Homo sapiens) (UniProt P33261). As to the kind of experiment: NVS_ADME_hCYP2C19: NovaScreen (NVS) CYP450-related Enzyme Activity (ADME) Assay for human CYP2C19 (AID 2283113).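 On AC50: potency for inhibition seen as loss of fluorescent signal.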 The method, then: NVS_ADME_hCYP2C19 is a biochemical, single-readout assay that uses extracted gene-proteins from insect cells in a cell-free assay. Measurements were taken 1 hour after chemical dosing in a 96-well plate.NVS_ADME_hCYP2C19 is one of one assay component(s) measured or calculated from the NVS_ADME_hCYP2C19 assay. It is designed to make measurements of enzyme activity, a form of enzyme reporter, as detected with fluorescence intensity signals by Fluorescence technology.Data from the assay component NVS_ADME_hCYP2C19 was analyzed into 1 assay endpoint. This assay endpoint, NVS_ADME_hCYP2C19, was analyzed in the positive analysis fitting direction relative to Acetonitrile as the negative control and baseline of activity. Using a type of enzyme reporter, loss-of-signal activity can be used to understand changes in the enzymatic activity as they relate to the gene CYP2C19. Furthermore, this assay endpoint can be referred to as a primary readout, because this assay has produced multiple assay endpoints where this one serves a enzymatic activity function. To generalize the intended target to other relatable targets, this assay endpoint is annotated to the cyp intended target family, where the subfamily is xenobiotic metabolism.
Binding assays used specific radioligands (tritiated, iodinated) with non-radioactive competitive displacement ligands in agonist or antagonist protocols (as indicated) and various reference compounds and inhibitors to titrate specific binding to receptors and transporters. Most enzyme assays (CYPs, kinases, phosphatases, proteases, HDACs) used recombinant protein and specific substrates (fluorescence mostly, some colorimetric and radioactive) and inhibitors, followed by a biochemical separation of substrate and product. All assays for the biochemical HTS were initially run in duplicate at a single concentration (10 uM for CYP450 assays and 25 uM for all others). […] Each assay was run with positive and negative controls, and concurrent controls on every plate. The follow-up (secondary) screen tested active chemical-pairs in concentration series, as well as a few additional assays not tested in the primary screen, some selected negative inactives, and several cases re-run in the concentration series for confirmatory purposes.
One may read the AC50 as the concentration giving half of the maximal activity seen. Take `CCc1cc(C2=C(C(=O)O)N(c3ccccc3C(F)(F)F)S(=O)(=O)c3ccccc32)cc2c1OCO2`: the AC50 is 15.8 µM (active). Same read-out and setting: for `Cc1cc(SC2=C(O)C[C@@](CCc3ccc(N)cc3)(C(C)C)OC2=O)c(C(C)(C)C)cc1CO` the value was 7.64 µM (active).

Regarding `O=C1OC(c2ccc(O)cc2)(c2ccc(O)cc2)c2ccccc21`, the AC50 is 0.586 µM (active).

Consider `CCCCCCCCCC[N+](C)(C)[O-]`, for which the call was inactive. Consider `CSc1ccc(Oc2ccc(S(N)(=O)=O)cc2CN(C)C)cc1C`, for which the AC50 is 4.05 µM (active). Same read-out and setting: as for `CC(C)c1cccc(C(C)C)c1`, the figure is 10 µM (active). Consider `CC(C)OC(=O)C(C)(C)Oc1ccc(C(=O)c2ccc(Cl)cc2)cc1`, for which the AC50 is 4.67 µM (active). In the case of `O=C(N[C@@H](c1ccccc1)[C@@H]1CCCCN1)c1cccc(C(F)(F)F)c1Cl`, the compound was classed as inactive. As for `S=c1[nH]c2ccccc2s1`, the AC50 was 1.92 µM (active). With `CN(C)C(=O)NC1(c2ccccc2)CCN(CC[C@@]2(c3ccc(F)c(F)c3)CN(C(=O)c3ccccc3)CCO2)CC1`, the call was inactive. On to `COC(=O)[C@H]1[C@H]2C[C@@H]3c4[nH]c5cc(OC)ccc5c4CCN3C[C@H]2C[C@@H](OC(=O)c2cc(OC)c(OC)c(OC)c2)[C@@H]1OC`, for which the AC50 is 7.91 µM (active). For the compound `CCCCC(CC)COP(=O)(OCC(CC)CCCC)OCC(CC)CCCC` (centres undefined), the result was inactive. `CCN(CC)CCOc1ccc(C(=C(Cl)c2ccccc2)c2ccccc2)cc1`: the AC50 was 2.68 µM (active) [middle of 4 runs].

For `Cc1cc(Cc2ccc(N)c(C)c2)ccc1N`, the AC50 is 7.05 µM (active). Turning to `CCCCCCCCCCCCCCCCO`, the AC50 is 12.6 µM (active). Take `CC(COCC(C)OC(=O)c1ccccc1)OC(=O)c1ccccc1` (centres undefined): the AC50 is 2.27 µM (active). Regarding `CC(C)(O)c1ccc(CNC(=O)c2cccnc2Oc2ccc(F)cc2)cc1`, the AC50 was 4.26 µM (active). Turning to `CC(=O)CC(c1ccccc1)c1c(O)c2ccccc2oc1=O` (centres undefined), the call was inactive. In the case of `CC(=O)OC1CC(C)OC(C)O1` (centres undefined), the AC50 is 15.1 µM (active).
